In PubChem BioAssay AID435005 (Broad Institute, 2010) one finds protection from apoptosis data, which are given here for 83 compounds.

The whole screen tested about 300,000 compounds, of which about 2,400 (0.8%) were called active. The full list was thinned out, with actives kept by preference. Values without a mark were called inactive.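 How the source made its calls: active means Every replicate reaches about 75%, or at least half do and their mean reaches it too (limit read from the data); inconclusive means At least half of replicates reach the limit but their mean does not; inactive means Under half of replicates reach the limit.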

A short description of the assay: inhibitors of cytokine-induced beta cell apoptosis, primary screen, luminescence (AID 435005).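 Further: 0% = cytokine-treated negative control wells and 100% = positive control rescue; higher means more ATP so stronger rescue from cytokine killing.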 Particulars: INS-1E cytokine-induced death, ATP luminescence, 48 h; hits give high values; percent of positive-control rescue, neutral wells zero; concentration not given here.
As for `COc1cccc(CC(=O)Nc2nc(-c3ccc(OC)c(OC)c3)cs2)c1`, the protection from apoptosis was -4.99%.

As to `O=C(NC1CCCC1)C(=O)c1c[nH]c2ccccc12`, the protection from apoptosis is -2.17%.

Turning to `Cc1ccc(S(=O)(=O)N2[C@@H](c3ccc(Br)cc3)C(C(=O)O)=C[C@H]2CC2CCCC2)cc1`, the protection from apoptosis is -9.97%.

In the case of `CN(CCc1ccccn1)C(=O)c1ccc(OC2CCN(Cc3ccccn3)CC2)cc1`, the protection from apoptosis is 0.235%.

Regarding `O=C1NC(Cc2ccc(O)cc2)c2nc3ccc(Cl)cc3c(=O)n2-c2ccccc21` (stereo not drawn), the protection from apoptosis is -3.47%.

For `CCn1c(=N)n(CC(=O)c2cccc(OC)c2)c2ccccc21`, the protection from apoptosis was -5.87%.

In the case of `Oc1ccc(CN2CCN(c3ncccn3)CC2)cc1`, the protection from apoptosis is -1.21%.

As for `CN(c1ccccc1)S(=O)(=O)c1ccc(C(=O)N2CCN(c3ccccc3Cl)CC2)cc1`, the protection from apoptosis was 3.55%.

Turning to `COc1cc(Cl)c(C)cc1NC(=O)CSc1nnc(CN2CCCC2)o1`, the protection from apoptosis is 2.22%.

On to `Cc1occc1C(=O)Nc1cccc(S(=O)(=O)N2CCOCC2)c1`, for which the protection from apoptosis is -3.05%.

Regarding `COc1cccc(OCCCN2CCCCCC2)c1`, the protection from apoptosis was -3.45%.

For the compound `CC1Cc2ccccc2N1C(=O)CSc1nc2ccccc2o1` (stereo not drawn), the protection from apoptosis was 104% (active).

`C/C(CC(=O)Nc1ccc(N(C)C)cc1)=N\NC(=O)c1ccccc1F`: the protection from apoptosis is 1.37%.

As for `COc1ccc(NC(=O)CN(C)C(=O)c2cc(C3CC3)nn2-c2ccccc2)cc1`, the protection from apoptosis was -6.53%.

As for `O=C(NNS(=O)(=O)c1c(F)cc(F)c(Cl)c1F)C12CC3CC(CC(C3)C1)C2`, the protection from apoptosis is -12%.

`CCOC(=O)C1=C(c2ccc(OC)cc2)C(=O)c2ccccc2C1=O`: the protection from apoptosis was 130% (active).

`O=S(=O)(c1ccc(SCc2ccccc2)nc1)N1CCCCCC1`: the protection from apoptosis was -5.69%.

With `O=C(Nc1ccccc1)N1CCC(C(=O)N2CCN(Cc3ccccc3)CC2)CC1`, the protection from apoptosis was -2.8%.

On to `Cc1cc(C)nc(N/N=C/c2c(CO)cnc(C)c2O)n1`, for which the protection from apoptosis is -3.01%.

Consider `Cc1ccc(-c2nn(-c3ccccc3)cc2C(=O)Nc2cccc(S(=O)(=O)N3CCOCC3)c2)cc1`, for which the protection from apoptosis was 1.74%.

`COc1cc(C(=O)NC2CCN(C)CC2)ccc1Nc1ncc2c(n1)N(C1CCC(O)CC1)CCC(=O)N2C` (stereo not drawn): the protection from apoptosis is -0.596%.

For the compound `O=C(c1ccc(OC2CCN(Cc3ccccn3)CC2)cc1)N1CCCCCC1`, the protection from apoptosis was -1.86%.

Take `CCC(=O)OCCNc1nc(-c2ccccc2)nc2ccccc12`: the protection from apoptosis is 0.204%.

With `CCc1ccc(-n2c(SCc3cc(=O)n4cc(Br)ccc4n3)nc3[nH]ncc3c2=O)cc1`, the protection from apoptosis is 16.3%.

With `CN1CCN(c2nc3c(c(=O)[nH]c(=O)n3C)n2Cc2cccc3ccccc23)CC1`, the protection from apoptosis was 2.14%.

For the compound `CCCCCCCCCCOC(=O)Cn1c(COc2cccc(OC)c2)[n+](C)c2ccccc21`, the protection from apoptosis was 109% (active).

For `O=C(Nc1ccc(C(F)(F)F)cc1)c1cccc(-n2cnnn2)c1`, the protection from apoptosis was 8.03%.

As for `O=C1C=C(c2cc(C(F)(F)F)cc(C(F)(F)F)c2)C[C@@H](c2ccc3c(c2)OCO3)C1`, the protection from apoptosis was 7.25%.

In the case of `C[C@]12CC[C@H](O)CC1=CCC1C2CC[C@@]2(C)C1CC[C@@H]2NC(=O)CCC(=O)O` (stereo partly drawn), the protection from apoptosis was 0.606%.

As to `Cn1nccc1C(=O)NC1CCCc2c1cnn2-c1ccc(F)cc1F` (stereo not drawn), the protection from apoptosis was 132% (active).

Turning to `Cc1cccc2nc(CSc3nc4[nH]ncc4c(=O)n3-c3cccc(Cl)c3)cc(=O)n12`, the protection from apoptosis is 92.7% (active).

Consider `CCOC(=O)c1c(-c2ccc(C)cc2)csc1/N=C(\C)C1=C(O)c2ccccc2C1=O`, for which the protection from apoptosis was -5.12%.

Take `COc1ccc(OCCCC(=O)Nc2cccc(S(=O)(=O)N3CCCCCC3)c2)cc1`: the protection from apoptosis was -3.4%.

As for `O=C(CCCO)N/N=C/c1cc(Br)ccc1O`, the protection from apoptosis is 2.57%.

In the case of `C/C(=N\NC(=O)Cc1ccc(Cl)cc1)c1ccccn1`, the protection from apoptosis is 87.6% (active).

As for `O=S(=O)(O)Oc1c[nH]c2ccccc12`, the protection from apoptosis is 95.8% (active).

Regarding `COc1ccc(CCNC(=O)CSc2nc3[nH]ncc3c(=O)n2-c2cccc(C(F)(F)F)c2)cc1OC`, the protection from apoptosis was 4.86%.

`CCOCCCNc1nc(-c2ccccc2)nc2ccccc12`: the protection from apoptosis is 4.15%.

For the compound `CCOc1cc(N2CCOCC2)c(OCC)cc1NC(=O)c1cc(C)nc2ccccc12`, the protection from apoptosis is 7.08%.

In the case of `Clc1ccc(N/N=C/c2cccs2)nn1`, the protection from apoptosis was -1.26%.

Turning to `CCOc1ccc(NC(=O)c2ccccc2NS(C)(=O)=O)cc1`, the protection from apoptosis is 0.287%.

Turning to `CCn1ccnc1CN(C)C(=O)c1cc(COc2ccc(-n3cncn3)cc2)on1`, the protection from apoptosis is -3.2%.

For `COc1ccccc1CNC(=O)COC(=O)c1cccs1`, the protection from apoptosis was -8.13%.

On to `CCCN(CC(=O)NC(=O)NC1CCCCC1)CC(=O)Nc1cc(Cl)ccc1Cl`, for which the protection from apoptosis was -6.07%.

For the compound `Cc1noc(C)c1C(=O)N1CCOCC1`, the protection from apoptosis was -4.19%.

On to `O=C(Nc1ccccc1Cl)Nc1cccc2cccnc12`, for which the protection from apoptosis is 15.9%.

Turning to `CSc1ccc(NC(=O)/C=C/C(=O)O)cc1`, the protection from apoptosis is -4.41%.

Regarding `CCC(=O)/C(=C(/O)c1ccccc1)c1nc2ccccc2[nH]1`, the protection from apoptosis was -5.02%.

In the case of `CC1(C)CC[C@@]2(C(=O)O)C(C1)C1=CCC3[C@@]4(C)CC[C@H](O)C(C)(C)C4CC[C@@]3(C)[C@]1(C)C[C@H]2O` (stereo partly drawn), the protection from apoptosis is 22.4%.

In the case of `COc1ccc(C(=O)C(C)OC(=O)c2cccc(S(=O)(=O)Nc3c(C)n(C)n(-c4ccccc4)c3=O)c2)cc1` (stereo not drawn), the protection from apoptosis was -20.9%.

As to `CC(=O)Nc1ccc(S(=O)(=O)NCC(=O)OCC(=O)c2ccc[nH]2)cc1`, the protection from apoptosis is 0.385%.

As for `O=C(NCCc1ccco1)c1ccc(OCc2cn3ccccc3n2)cc1`, the protection from apoptosis is 1.94%.

In the case of `NS(=O)(=O)c1ccc(CNC(=O)c2cccc(S(=O)(=O)N3CCc4ccccc43)c2)cc1`, the protection from apoptosis was 1.37%.

Consider `CCOC(=O)c1cnc(-c2ccccc2)nc1Oc1ccc(C)cc1`, for which the protection from apoptosis is -3.84%.

Regarding `O=C(NCCc1ccccc1)C1CCN(S(=O)(=O)c2ccc(Br)s2)CC1`, the protection from apoptosis was 2.68%.

For `CS(=O)(=O)c1ccc2nc(NC(=O)c3ccc(N4CCCC4=O)cc3)sc2c1`, the protection from apoptosis is 2.56%.

With `COc1ccc(C(=O)COC(=O)c2ccc([N+](=O)[O-])s2)cc1OC`, the protection from apoptosis is 4.99%.

As to `CCn1nnc2cc(C(=O)Nc3ccc(C(=O)OC(C)C)cc3)ccc21`, the protection from apoptosis is 1.63%.

Take `Cc1[nH]n(-c2ccccc2)c(=O)c1/C=N/NC(=O)c1ccoc1C`: the protection from apoptosis was 107% (active).

For `O=C(Nc1cc(S(=O)(=O)Nc2ccc(Cl)cc2)ccc1O)c1ccc(F)cc1F`, the protection from apoptosis is 3.17%.

With `CC(=O)c1c(C)[nH]c(C(=O)COc2ccc3c(C)cc(=O)oc3c2)c1C`, the protection from apoptosis is -1.3%.

`COc1cc(CC(=O)Nc2nc(-c3ccc(F)c(F)c3)cs2)cc(OC)c1OC`: the protection from apoptosis is 92.9% (active).

As for `Nc1nc2n(n1)C(c1ccco1)CC(c1ccc(Cl)c(Cl)c1)N2` (stereo not drawn), the protection from apoptosis was 0.887%.

As to `Oc1ccccc1/C=N/n1c(-c2cccs2)n[nH]c1=S`, the protection from apoptosis was -8.28%.

`C=CCC[C@H](Cc1ccc(F)cc1)C(=O)OC[C@@H](NC(=O)[C@@H](CC=C)CC(=O)N[C@H](CO)Cc1ccccc1)C(C)(C)C`: the protection from apoptosis was 5.28%.

`CC(C)(C)OC(=O)N/N=C/c1cn(-c2ccccc2)nc1-c1cccnc1`: the protection from apoptosis is 2.76%.

Take `Oc1ccc(/C=N/NC2=NCCCCC2)c(O)c1`: the protection from apoptosis is -2.33%.

As for `COc1ccc(C(=O)NCC(=O)N/N=C/c2ccc([N+](=O)[O-])s2)cc1OC`, the protection from apoptosis was 91.3% (active).

As for `Cc1cc(NS(=O)(=O)c2ccc(NC(=O)c3cccnc3)cc2)nc(C)n1`, the protection from apoptosis was -3.28%.

With `C=CC[C@H](CC(=O)OC(C)(C)C)C(=O)OC[C@H]1CCCN1C(=O)[C@H](CC=C)CC(=O)N(CCO)Cc1ccccc1`, the protection from apoptosis is 5.16%.

With `COc1cc(OC)c(OC)cc1/C=N/Nc1ncnc2c1[nH]c1ccc(C)cc12`, the protection from apoptosis was 6%.

Turning to `CCC(CO)Oc1cc(NCc2ccccc2)c2ncn(C3CCCC3)c2c1` (stereo not drawn), the protection from apoptosis was -4.59%.

For `O=C(COC(=O)COc1cccc(F)c1)NCC1CCCCC1`, the protection from apoptosis is -3.55%.

Regarding `CCCOc1ccc(Cc2c(Cl)nc(SC)nc2NC)cc1`, the protection from apoptosis was 82.7% (active).

With `CC(=O)Nc1ccc(S(=O)(=O)Nc2ccc(N3CCCCC3)cc2)cc1`, the protection from apoptosis is 119% (active).

As for `C=C(C)C(=O)O[C@H]1C/C(C)=C\C(=O)/C=C(\C)[C@H](O)[C@@H]2OC(=O)C(=C)[C@@H]21`, the protection from apoptosis was 96.8% (active).

For `Cc1cc(C)nc(N/N=C/c2ccc([N+](=O)[O-])o2)n1`, the protection from apoptosis is -3.24%.

On to `O=C(Nc1nc2ccc([N+](=O)[O-])cc2s1)c1ccc(S(=O)(=O)N2CCCc3ccccc32)cc1`, for which the protection from apoptosis is 113% (active).

For the compound `C=CC[C@@H](CC(=O)N[C@H](CO)Cc1ccccc1)C(=O)N[C@@H](COC(=O)[C@@H](CC=C)Cc1ccc(F)cc1)Cc1c[nH]c2ccccc12`, the protection from apoptosis is 2.3%.

For the compound `Cc1c(Cl)c([N+](=O)[O-])nn1CCCC(=O)Nc1cc(Cl)ccc1Cl`, the protection from apoptosis was 5.23%.

`Cc1ccc(NC(=O)C2CC2)cc1S(=O)(=O)N1CCOCC1`: the protection from apoptosis was -4.34%.

As for `Nn1c(SCC(=O)NC2CCCc3ccccc32)nnc1C1CC1` (stereo not drawn), the protection from apoptosis was -5.42%.

Consider `CCn1c(/C=C/c2ccc([N+](=O)[O-])o2)nc2ccccc2c1=O`, for which the protection from apoptosis is 104% (active).
